BRCA1 expr up: increases BRCA1 expression. MCF7-BRCA1-FFLuc reporter, luminescence, 48 h; response scale: scaled: vehicle 0%, 10 µM genistein 100%. Potency, µM (series often up to 46.1 µM), usual class: activators. 380,000 compounds, 1.1% hits. AID 624202; further: nearly all actives have a fitted effect of over 80% in size
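Using MCF7 cells harboring a BRCA1 firefly luciferase reporter, plated 2 h before compound pinning, the screen measured luminescence after 48 h incubation. Responses were normalized to DMSO and 10 microM genistein, then fitted for concentration-effect.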
IL-2 act: activators of IL-2; 360,000 compounds, 0.065% hits; activation, % (series mostly up to about 46 µM); IL-2 activation reporter assay, cell-based qHTS; stimulated with anti-CD3/CD4/CD28 beads; in transgenic mouse T cells; AID 652025; in the data active means activation above about 50%; inconclusive means mostly about 30% to 49%
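Readout: EGFP and DsRed signals by fluorescent plate cytometry. Unstimulated transgenic mouse T cells received compound 60 min before antibody-bead stimulation, then incubated 18 h at 37 degrees C.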
p53 reactivator: mutant p53 re-activation in reporter cells. H1299 p53-A138V BP100-luciferase reporter, luminescence, 24 h. AID 504706. Potency, µM (titrated, usually from 92.2 µM), hits mostly activators. 320,000 compounds, 0.063% hits; further: nearly all actives have a fitted effect of over 45% in size
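H1299 (p53-null), stable ts p53-A138V + BP100-Luc; 1000 cells/well, Opti-MEM/10% FBS; cpd 4 pt, 1:5; 24 h, 37 deg C, 5% CO2; detection reagent 10 min RT; luminescence.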
Nrf2 ARE act: activators of Nrf2 (ARE) signaling. AREc32 ARE-luciferase reporter (MCF7-derived line), luminescence, 24 h. Potency, µM (titrated, usually from 46.1 µM), most hits filed as activators. 410,000 compounds, 0.31% hits. AID 624171; further: nearly all actives have a fitted effect of over 65% in size
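ARE-driven firefly luciferase activity in AREc32 cells measured after a 24 hr compound exposure at 37 deg C, using Steady-Glo reagent and a 30 min room-temperature hold.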
Nrf2 inh: Nrf2 pathway inhibition; 360,000 compounds, 2.1% hits; A549 ARE-Fluc reporter, luciferase luminescence, 18-24 h; Potency, µM (top dose mostly 46 µM), hits mostly inhibitors; further: nearly all actives have a fitted effect of over 60% in size
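Concentration-response testing used A549 ARE_Fluc cells at 5000 cells/well. Following an 18-24 h compound incubation, viability was read by fluorescence (Ex 405/Em 525) and luciferase output by luminescence.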
A549 tox: kills or reduces viability of A549 cells in Nrf2 counter-screen; A549 ARE-Fluc cells, CellTiter-Fluor viability, 18-24 h; Potency, µM (top dose mostly 46 µM), usual class: inhibitors; 390,000 compounds, 0.16% hits; AID 504648
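Cytotoxicity counterscreen: CellTiter-Fluor fluorescence was measured in A549 ARE_Fluc cells after 18-24 h of compound exposure in a concentration series. The subsequent BugLite luminescent read reports ARE-luciferase activity.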
Numbers stand for hits; 0 = inactive; ? = inconclusive; - = no result shown; [ ] = remark or other dose. Hits are enriched below; roughly 3.2% of the tested compounds scored in any of these assays. Unless noted, the call rests on the fitted dose curve; in most records, active means well fitted curve in the direction sought with a large enough effect; inconclusive means small, poorly fitted or top-dose-only effect, or another doubt; inactive means no such curve, though single readings can be large; an effect the other way counts as inactive or inconclusive.

SMILES	BRCA1 expr up	IL-2 act	p53 reactivator	Nrf2 ARE act	Nrf2 inh	A549 tox
CCCN(CCC)C(=O)Cn1c(=O)n(-c2ccc(CC)cc2)c(=O)c2c3c(sc21)CCC3	0	-	-	0	0	0
COc1ccc(C(=O)c2cc([N+](=O)[O-])ccc2N2CCN(C)CC2)cc1	0	0	0	0	0	14.6µM
CCc1ccc(OC(=O)c2sc3ncn(Cc4cccc(F)c4)c(=O)c3c2C)cc1	-	-	-	0	-	0
CCc1cccc(NS(=O)(=O)c2ccc3c(c2)N(CC(=O)OC)C(=O)CS3)c1	-	-	-	0	?	0
O=C1c2ccccc2-c2onc3c(N4CCN(CCO)CC4)cc(N4CCN(C(=O)c5ccco5)CC4)c1c23	0	0	0	0	?	20.6µM
CCc1ccccc1N=Cc1c(C)c(C#N)c2[nH]c3ccccc3n2c1=O	0	123.4	-	0	0	0
Cc1ccccc1C(=O)NCC(=O)OC(C(=O)Nc1cc(C(F)(F)F)ccc1Cl)c1ccccc1 (configuration not stated)	-	-	-	-	0	0
COc1ccc(-c2nnc3n2N=C(c2ccc(OC)c(OC)c2)CS3)c(OC)c1	-	-	-	-	?	0
Clc1ccc(Cc2nnc(-c3ccccc3Br)o2)cc1	14.1µM	0	0	0	0	0
Nc1nc(COc2ccc(Cl)cc2)cs1	?	0	0	0	0	0
CCCOc1ccc(-c2nn(-c3ccccc3)cc2C2NC(=O)NC(C)=C2C(=O)OC(C)C)cc1 (configuration not stated)	0	-	-	0	?	?
Cc1ccc(NC(=O)CN2CCc3cc4c(cc3C2C)OCCCO4)cc1 (configuration not stated)	0	0	0	0	0	0
CC(C)Nc1ncnc2ccc(Br)cc12	0	0	0	0	10µM	0
CCc1ccc(NC(=O)Nc2nnc(N(C)C3CCCCC3)s2)cc1	-	-	-	0	0	0
O=C(/C=C/Nc1ccccc1O)c1ccco1	0	0	?	11.2µM	0	0
CCc1cc(=O)oc2cc(OCc3ccc(C(=O)O)o3)ccc12	6.3µM	0	?	0	?	0
CN(C)c1cc2c(cc1NC(=O)c1ccc(F)cc1)n(C)c(=O)n2C	-	-	-	0	0	0
CCN(CC)c1ccc2c(-c3ccc(S(=O)(=O)O)cc3S(=O)(=O)[O-])c3ccc(=[N+](CC)CC)cc-3oc2c1	0	0	0	0	?	12µM
CCN(CC)CCC(c1ccc(N(C)C)cc1)c1c(OC)cc(OC)c2c1OC(=O)CC2c1ccc(N(C)C)cc1 (configuration not stated)	-	-	-	-	0	0
NC(N)=NC(N)=NCCc1ccccc1	0	0	0	0	13µM	0
CCCCC(CC)C(=O)Nc1ncc([N+](=O)[O-])s1 (configuration not stated)	0	0	0	0	9.2µM	18.4µM
CC(=O)c1ccc(NC(=S)NCCc2cccc(Cl)c2)cc1	3.16µM	0	0	0	0	0
CN(C)CCCNc1cc(C(C)(C)C)nc2c(-c3ccccc3)cnn12	5.62µM	0	0	0	?	0
CN1C2=CC=CC=CC2=[N+](C)C12C=CC(=[N+]([O-])[O-])C=C2[N+](=O)[O-] (configuration not stated)	0	0	0	0	23.1µM	18.4µM
CC(C)c1ccc(/C=N/NC(=O)c2c(Cl)cnn2C)cc1	7.08µM	0	?	0	?	0
SMILES	BRCA1 expr up	IL-2 act	p53 reactivator	Nrf2 ARE act	Nrf2 inh	A549 tox
CN(N=Cc1ccccc1O)c1ccc2ccccc2n1	0	0	-	4.47µM	-	-
CCOc1ccc(CC(=O)Nc2sc(Cc3ccccc3)cc2C(N)=O)cc1OCC	0	0	0	0	0	0
COc1ccc(-c2nc3ccc(Cl)cc3c(=O)n2Cc2ccccc2)cc1COc1ccc(NC(C)=O)cc1	-	-	-	-	0	0
Cc1cc(=O)c2ccccc2n1CC(=O)NCc1ccccc1	0	0	0	0	0	0
Cc1ccc(NC(=O)c2nc(S(C)(=O)=O)ncc2N(Cc2ccccc2)Cc2ccco2)c(C)c1	-	-	-	0	0	0
COc1cc(/C=N/Nc2ccccn2)ccc1O	0	0	?	8.91µM	?	0
O=C(Nc1ccc(Cl)c(C(F)(F)F)c1)[C@@H]1CC=C[C@@H]2CCN(Cc3ccc(Cl)c(Cl)c3)C(=O)[C@@H]21	0	0	-	0	11.6µM	0
Cc1ccc(-n2c(=O)[nH]c3cc(C(=O)NCc4ccccc4)ccc3c2=O)cc1	-	-	-	0	0[9.27 µM]	0
C(=N\Nc1nc2ccccc2[nH]1)/c1cccc2nccnc12	0	0	0	0	0	0
Cc1ccc(NC(=O)Nc2ccc3c(c2)OCO3)cc1F	0.891µM	0	?	0	?	0
O=C1c2ccccc2C(=O)N1c1ccc(O)cc1	0	-	-	-	0	0
Cc1onc(-c2ccc3c(c2)OCO3)c1-c1ccc2[nH]ccc2c1	0	0	-	0	14.6µM	0
O=C(Nc1nnc(Cc2ccccc2)s1)c1ccco1	13µM	0	0	0	?	0
COc1ccc(CNC(=O)C(C#N)c2nc3ccccc3nc2N2CCN(C)CC2)cc1 (configuration not stated)	0	0	0	0	0	0
CC(C)(C)C(=O)N1CCN(c2ccnc3cc(Cl)ccc23)CC1	0	0	0	0	8.2µM	0
O=C(Nc1ccc(OC(F)(F)F)cc1)N1CCN(c2ccnc3cc(Cl)ccc23)CC1	0	0	0	0	4.61µM	?
COc1ccccc1CCNC(=O)C1CCN(c2nnc(-n3cccc3CNc3ccc(C)cc3)s2)CC1	-	-	-	0	0	0
O=C(Cc1ccc(Cl)cc1Cl)Nc1ccncc1Cl	0	0	0	0	9.2µM	0
CC(=O)c1c(C(C)=O)c(C)n(-c2nc(-c3ccc(C)c(C)c3)c(C)s2)c1C	0	0	0	0	13µM	0
CCCCn1c(Cl)nc2c1c(=O)n(C)c(=O)n2C	0	0	0	0	0	0
Clc1ncccc1-c1nnn(-c2ccccc2)n1	?	0	0	0	?	0
CCCCCCCCn1c2c(c(=N)c3ccccc31)CCC2	0	0	0	0	2.91µM	?
Cc1ccc(NC(=O)c2ccc(CNS(=O)(=O)c3ccc4c(c3)C(C)(C)C(=O)N4C)cc2)cc1C	-	-	-	0	18.4µM	0
COc1ccccc1NC(=O)N1CCN(c2ccnc3cc(Cl)ccc23)CC1	0	0	0	0	13µM	0
CCOc1ccc(N2C(=O)c3ccccc3C2O)cc1 (configuration not stated)	6.3µM	0	?	0	0	0
CC1OC(CC(=O)O)CC2=C1C(=O)c1c(O)cccc1C2=O (configuration not stated)	0	0	-	0	21µM	15µM
COc1ccccc1Nc1nnc(SCc2nnc(-c3cc(OC)c(OC)c(OC)c3)o2)s1	0	0	0	0	0	0

Screening results as filed in PubChem.
